# “And” between values parts separate entries of the source, which are not always exact repeats. Equal entries are not always repeated. Results filed as inconclusive are left out. Entries that show only a call come without a potency. More than one record can exist for a structure, and the calls need not agree. The source made the active and inactive calls. Unless noted, calls come from the whole dose curve; as a rule, active = well fitted curve in the direction sought with a large enough effect in the repeat runs; inconclusive = weak or mixed curves; inactive = no such curve, though single readings can be large; an effect the other way counts as inactive or inconclusive.
# What was measured:
# [1] = target: Thyrotropin receptor (Homo sapiens) (UniProt P16473); assay: qHTS assay to identify small molecule agonists of the thyroid stimulating hormone receptor (TSHR) signaling pathway (AID 1224843; calls by dose curve; note: nearly all actives have a fitted effect of over 45% in size)
# Chain of Thyrotropin receptor (Homo sapiens) (P16473 whole entry, looked up): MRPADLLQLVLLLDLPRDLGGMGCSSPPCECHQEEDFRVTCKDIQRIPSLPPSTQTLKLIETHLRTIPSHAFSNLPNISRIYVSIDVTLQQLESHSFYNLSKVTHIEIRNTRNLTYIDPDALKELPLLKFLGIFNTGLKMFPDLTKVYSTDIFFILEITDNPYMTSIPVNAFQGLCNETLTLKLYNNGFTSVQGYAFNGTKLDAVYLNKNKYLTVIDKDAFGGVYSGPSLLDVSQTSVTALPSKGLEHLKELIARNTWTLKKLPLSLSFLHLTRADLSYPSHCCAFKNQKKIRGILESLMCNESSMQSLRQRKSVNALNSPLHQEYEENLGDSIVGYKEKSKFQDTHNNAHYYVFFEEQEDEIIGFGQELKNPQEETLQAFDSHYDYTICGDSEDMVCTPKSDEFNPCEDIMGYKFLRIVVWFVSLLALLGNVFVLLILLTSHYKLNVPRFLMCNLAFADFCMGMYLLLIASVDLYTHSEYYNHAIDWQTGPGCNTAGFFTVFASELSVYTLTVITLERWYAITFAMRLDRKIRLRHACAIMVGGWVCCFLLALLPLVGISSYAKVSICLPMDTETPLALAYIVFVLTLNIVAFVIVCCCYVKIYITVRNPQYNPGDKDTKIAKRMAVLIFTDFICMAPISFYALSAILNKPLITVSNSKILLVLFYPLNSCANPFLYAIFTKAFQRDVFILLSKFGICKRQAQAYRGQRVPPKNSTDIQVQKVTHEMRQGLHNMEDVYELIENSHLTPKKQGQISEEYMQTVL
# Method in brief: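 HEK293/TSHR, 800 cells/well; cpd 30 min RT; add cAMP-d2 + anti-cAMP-cryptate, 1 h RT; fluorescence read on plate reader. 15-pt titration, n=3.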
# [2] = qHTS assay to identify small molecule agonists of the hypoxia (HIF-1) signaling pathway - cell viability counter screen (AID 1224844; calls by dose curve; note: nearly all actives have a fitted effect of over 50% in size)
# Method in brief: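 Cytotoxicity was measured in parallel with the HRE-driven beta-lactamase readout: after 17 hrs of compound exposure at 37C, HRE-bla ME-180 cells received CellTiter-Glo and luminescence was recorded 30 min later.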
# [3] = qHTS assay to identify small molecule agonists of H2AX (AID 1224845; active = well fitted activation curve with a large enough effect in the signal ratio in the repeat runs, not every such curve was filed as active; the % refers to the signal ratio)
# Method in brief: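 Wild-type CHO-K1 cells, plated overnight, exposed 3hr at 37C to 15 concentrations (0.76% DMSO final). Lysed, then HTRF anti-pH2AX (S139) cryptate and anti-H2AX-d2 antibodies, 24 hr room temperature; 665/620 nm emission read.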
# [4] = qHTS assay to identify small molecule agonists of the hypoxia (HIF-1) signaling pathway (AID 1224846; active = well fitted activation curve with a large enough effect in the signal ratio in the repeat runs, not every such curve was filed as active; the % refers to the signal ratio)
# Method in brief: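 Compounds from the Tox21 10K library, dissolved in DMSO, are tested for induction of a hypoxia response element–controlled beta-lactamase reporter in ME-180 cells. Exposure lasts 17 hrs at 37C after a 5 hr settling period, followed by CCF4-AM FRET substrate.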
# [5] = qHTS assay to identify small molecule agonists of H2AX - cell viability counter screen (AID 1224847; calls by dose curve; note: top concentration of the series differs between compounds; nearly all actives have a fitted effect of over 30% in size)
# Method in brief: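 After overnight plating of 1000 CHO-K1 cells per well, a 15-concentration compound series was applied for 3 hr at 37C. Luminescence from CellTiter-Glo, read following 30 min at room temperature, reflected cell viability.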
# [6] = qHTS RealTime-Glo MT Cell Viability Assay in HepG2 cells - 24 hour (AID 1224867); note: nearly all actives have a fitted effect of over 50% in size; note: potency is the fitted concentration of half-maximal effect
# Method in brief: (§1)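 Cells + NanoLuc/prosubstrate dispensed (600 cells/well) → 5 h at 37 C/5% CO2 → compounds in DMSO transferred → 40 h incubation at 37 C, luminescence read at 0, 8, 16, 24, 32, 40 h.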
# [7] = qHTS RealTime-Glo MT Cell Viability Assay in HEK293 cells - 32 hour (AID 1224868); note: nearly all actives have a fitted effect of over 50% in size; note: potency is the fitted concentration of half-maximal effect
# Method in brief: (§2)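 Tox21 10K qHTS, HEK293, 600 cells/well, RealTime-Glo reagent co-dispensed with cells; 5 h preincubation, compound by pintool, 37 C, luminescence at 0–40 h.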
# [8] = A CellTox Green Cytotoxicity Assay to monitor cytotoxicity in HEK293 cells - 0 hour (AID 1224869); note: nearly all actives have a fitted effect of over 50% in size
# Method in brief: (§3)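 Cells (HEK293, 600/well) and dye reagent are dispensed together. After 5 h at 37 C, 23 nL compound is pinned in. Plates stay at 37 C for 40 h with fluorescence read at 0h, 8h, 16h, 24h, 32h and 40h.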
# [9] = qHTS RealTime-Glo MT Cell Viability Assay in HepG2 cells - 40 hour (AID 1224870); note: nearly all actives have a fitted effect of over 50% in size
# Method in brief: (§4)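 HepG2 cells (600/well) mixed with RealTime-Glo MT reagent, settled 5 h at 37 C/5% CO2 before compound addition. Nonlytic NanoLuc luminescence from viable-cell prosubstrate reduction read repeatedly during 40 h treatment at 37 C.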
# [10] = A CellTox Green Cytotoxicity Assay to monitor cytotoxicity in HEK293 cells - 40 hour (AID 1224871); note: nearly all actives have a fitted effect of over 45% in size; note: potency is the fitted concentration of half-maximal effect
# Method in brief: as §3
# [11] = qHTS RealTime-Glo MT Cell Viability Assay in HEK293 cells - 16 hour (AID 1224872); note: nearly all actives have a fitted effect of over 50% in size; note: potency is the fitted concentration of half-maximal effect
# Method in brief: as §2
# [12] = qHTS RealTime-Glo MT Cell Viability Assay in HepG2 cells - 8 hour (AID 1224873); note: nearly all actives have a fitted effect of over 55% in size; note: potency is the fitted concentration of half-maximal effect
# Method in brief: as §4
# [13] = qHTS RealTime-Glo MT Cell Viability Assay in HEK293 cells - 40 hour (AID 1224874); conditions: RealTime-Glo luminescence; max response: stronger effect = lower value; note: nearly all actives have a fitted effect of over 50% in size; note: potency is the fitted concentration of half-maximal effect
# Method in brief: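 Real-time viability in HEK293: signal arises when living cells convert a prosubstrate for NanoLuc in the medium, so luminescence tracks viable cell number. Compound (23 nL, DMSO) added 5 h post-seeding; kinetic reads at 0–40 h, 37 C.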
# [14] = A CellTox Green Cytotoxicity Assay to monitor cytotoxicity in HEK293 cells - 24 hour (AID 1224875); note: series mostly up to about 77 µM; nearly all actives have a fitted effect of over 45% in size
# Method in brief: as §3
# [15] = A CellTox Green Cytotoxicity Assay to monitor cytotoxicity in HepG2 cells - 16 hour (AID 1224876); note: nearly all actives have a fitted effect of over 45% in size
# Method in brief: (§5)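 Cells and non-lytic dye reagent are dispensed together (600 HepG2 cells/well) and incubated 5 h before DMSO compound transfer. Kinetic fluorescence is then recorded in the same wells during 40 h at 37 C.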
# [16] = qHTS RealTime-Glo MT Cell Viability Assay in HepG2 cells - 32 hour (AID 1224877); note: nearly all actives have a fitted effect of over 55% in size
# Method in brief: as §1
# [17] = A CellTox Green Cytotoxicity Assay to monitor cytotoxicity in HepG2 cells - 24 hour (AID 1224878); note: nearly all actives have a fitted effect of over 45% in size; note: potency is the fitted concentration of half-maximal effect
# Method in brief: as §5
# [18] = A CellTox Green Cytotoxicity Assay to monitor cytotoxicity in HepG2 cells - 40 hour (AID 1224879); note: nearly all actives have a fitted effect of over 40% in size; note: potency is the fitted concentration of half-maximal effect
# Method in brief: as §5
# [19] = qHTS assay to identify small molecule antagonists of the estrogen related receptor (ERR) signaling pathway from Tox21 library (AID 1224848); note: nearly all actives have a fitted effect of over 50% in size
# Method in brief: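 Compounds dissolved in DMSO are pin-transferred onto ERR reporter cells (2,000 per well) that have settled for 6 h at 37 C. Plates then incubate 18 h at 37 C before ONE-Glo luciferase reagent and a luminescence read 30 min later.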
# [20] = qHTS assay to identify small molecule agonists of the estrogen related receptor (ERR) signaling pathway from Tox21 library (AID 1224849; calls by dose curve; note: nearly all actives have a fitted effect of over 15% in size)
# Method in brief: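 Cells carrying the ERR reporter were plated and allowed to settle for 6 h, exposed to library compounds for 18 h at 37 C, then lysed with ONE-Glo and luminescence measured.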
smiles,measurement,setting,value
O=[N+]([O-])c1ccc2nc[nH]c2c1,outcome,[1],inactive
same,outcome,[2],inactive
same,outcome,[3],inactive
same,outcome,[4],inactive
same,outcome,[5],inactive
same,Potency,[6],inactive
same,Potency,[7],inactive
same,outcome,[8],inactive
same,outcome,[9],inactive
same,Potency,[10],inactive
same,Potency,[11],inactive
same,Potency,[12],inactive
same,max response,[13],4.04% (inactive) and -21.2% (inactive)
same,Potency,[14],inactive
same,outcome,[15],inactive
same,outcome,[16],inactive
same,Potency,[17],inactive
same,Potency,[18],inactive
O=C(O)Cn1c(=O)n(Cc2ccc(Br)cc2F)c(=O)c2ccc(Cl)cc21,outcome,[1],inactive
same,outcome,[2],inactive
same,outcome,[3],inactive
same,outcome,[4],inactive
same,outcome,[5],inactive
same,outcome,[19],inactive
same,outcome,[20],inactive
same,Potency,[6],38.9 µM (active)
same,outcome,[8],inactive
same,outcome,[9],inactive
same,Potency,[10],inactive
same,Potency,[11],inactive
same,Potency,[12],21.9 µM (active) and 8.49 µM (active)
same,Potency,[14],inactive
same,outcome,[15],inactive
same,Potency,[17],inactive
same,Potency,[18],inactive
COc1ccc(C)cc1N,outcome,[1],inactive
same,outcome,[2],inactive
same,outcome,[3],inactive
same,outcome,[4],inactive
same,outcome,[5],inactive
same,Potency,[6],inactive
same,Potency,[7],inactive
same,outcome,[8],inactive
same,outcome,[9],inactive
same,Potency,[10],inactive
same,Potency,[11],inactive
same,Potency,[12],inactive
same,max response,[13],3.89% (inactive) and 7.66% (inactive)
same,Potency,[14],inactive
same,outcome,[15],inactive
same,outcome,[16],inactive
same,Potency,[17],inactive
same,Potency,[18],inactive
COCCOC(=O)c1ccccc1C(=O)OCCOC,outcome,[1],inactive
same,outcome,[2],inactive
same,outcome,[3],inactive
same,outcome,[4],inactive
same,Potency,[6],inactive
same,Potency,[7],inactive
same,outcome,[8],inactive
same,outcome,[9],inactive
same,Potency,[10],inactive
same,Potency,[11],inactive
same,Potency,[12],inactive
same,max response,[13],0.573% (inactive) and 0.131% (inactive)
same,Potency,[14],inactive
same,outcome,[15],inactive
same,outcome,[16],inactive
same,Potency,[17],inactive
same,Potency,[18],inactive
CCCCC(C=O)CC (stereo unspecified),outcome,[1],inactive
same,outcome,[2],inactive
same,outcome,[3],inactive
same,outcome,[4],inactive
same,outcome,[5],inactive
same,Potency,[6],inactive
same,Potency,[7],inactive
same,outcome,[8],inactive
same,Potency,[10],inactive
same,Potency,[11],inactive
same,Potency,[12],inactive
same,max response,[13],-0.352% (inactive) and 2.13% (inactive)
same,Potency,[14],inactive
same,outcome,[15],inactive
same,outcome,[16],inactive
same,Potency,[17],inactive and 14.6 µM (active)
same,Potency,[18],inactive and 14.6 µM (active)
CCCCCCCCCCO,outcome,[1],inactive
same,outcome,[2],inactive
same,outcome,[3],inactive
same,outcome,[4],inactive
same,outcome,[5],inactive
same,Potency,[6],inactive
same,Potency,[7],inactive
same,outcome,[8],inactive
same,Potency,[10],24.6 µM (active) and inactive
same,Potency,[11],inactive
same,Potency,[12],inactive
same,max response,[13],1.72% (inactive) and 1.45% (inactive)
same,outcome,[15],inactive
same,outcome,[16],inactive
same,Potency,[17],inactive
same,Potency,[18],inactive
O=C(O)c1ccc(S(=O)(=O)N(Cl)Cl)cc1,outcome,[1],inactive
same,outcome,[2],inactive
same,outcome,[3],inactive
same,outcome,[4],inactive
same,Potency,[6],inactive
same,Potency,[7],49.3 µM (active) and inactive
same,outcome,[8],inactive
same,outcome,[9],inactive
same,Potency,[10],inactive
same,Potency,[11],49.3 µM (active) and inactive
same,Potency,[12],inactive
same,Potency,[13],43.9 µM (active)
same,max response,[13],0.122% (inactive)
same,Potency,[14],inactive
same,outcome,[15],inactive
same,outcome,[16],inactive
same,Potency,[17],inactive
same,Potency,[18],inactive

# From PubChem BioAssay (Tox21)
